PubChem BioAssay AID1159580 (chemical genetic matrix, 2015)
The whole screen tested about 5,500 compounds, of which about 2,000 (36%) were called active. About 18% were inconclusive and are not listed. Cut-off read from the data, not from the text of the source: active = normalized growth mostly below about 0.91 (no sharp cut-off); inconclusive = no clear call, values can overlap the other calls; inactive = mostly above about 0.92. The list shows a part of the results.

Assay: chemical genetic growth profiling, strain panel (AID 1159580);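 note: tested at 20 µM; growth read once vehicle control cultures reached saturation at 30 °C; 1 = growth at the plate median or of vehicle wells; lower values mean less growth of the strain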
Conditions: growth OD

Measured: normalized growth

CC(=O)Oc1ccc(O)cc1
active: S. cerevisiae deletion strains, locus YLR330W, strain CHS5, hits give low values 0.914
inactive: S. cerevisiae deletion strains, locus YJL187C, strain SWE1, hits give low values 0.978 | S. cerevisiae deletion strains, locus YJR043C, strain POL32, hits give low values 0.929 | S. cerevisiae deletion strains, locus YJR075W, strain HOC1, hits give low values 0.955 | S. cerevisiae deletion strains, locus YKL009W, strain mrt4, hits give low values 1.02 | S. cerevisiae deletion strains, locus YKL068W, hits give low values 1.01 | S. cerevisiae deletion strains, locus YKL085W, strain MDH1 (second series), hits give low values 1.04 | S. cerevisiae deletion strains, locus YKL085W, strain MDH1, hits give low values 1.04 | S. cerevisiae deletion strains, locus YKL160W, strain elf1, hits give low values 0.995 | S. cerevisiae deletion strains, locus YKR001C, strain vps1, hits give low values 0.945 | S. cerevisiae deletion strains, locus YKR026C, strain gcn3, hits give low values 0.979 | S. cerevisiae deletion strains, locus YKR091W, strain srl3, hits give low values 0.985 | S. cerevisiae deletion strains, locus YLL001W, strain dnm1, hits give low values 0.994 | S. cerevisiae deletion strains, locus YLL026W, hits give low values 0.987 | S. cerevisiae deletion strains, locus YLL041C, strain sdh2, hits give low values 0.99 | S. cerevisiae deletion strains, locus YLR027C, strain aat2, hits give low values 0.993 | S. cerevisiae deletion strains, locus YLR039C, strain RIC1, hits give low values 1.05 | S. cerevisiae deletion strains, locus YLR058C, strain SHM2, hits give low values 0.991 | S. cerevisiae deletion strains, locus YLR102C, strain apc9, hits give low values 1.02 | S. cerevisiae deletion strains, locus YLR221C, strain rsa3, hits give low values 0.959 | S. cerevisiae deletion strains, locus YLR258W, strain gsy2, hits give low values 0.989 | S. cerevisiae deletion strains, locus YLR262C, strain YPT6 (second series), hits give low values 0.996 | S. cerevisiae deletion strains, locus YLR262C, strain YPT6, hits give low values 0.926 | S. cerevisiae deletion strains, locus YLR268W, strain sec22, hits give low values 0.977 | S. cerevisiae deletion strains, locus YLR320W, strain mms22, hits give low values 0.923 | S. cerevisiae deletion strains, locus YLR342W, strain FKS1 (second series), hits give low values 0.819 | S. cerevisiae deletion strains, locus YLR342W, strain FKS1, hits give low values 0.979 | S. cerevisiae deletion strains, locus YLR357W, strain rsc2, hits give low values 0.988 | S. cerevisiae deletion strains, locus YLR370C, strain arc18, hits give low values 1 | S. cerevisiae deletion strains, locus YLR371W, strain rom2, hits give low values 1.02 | S. cerevisiae deletion strains, locus YLR384C, strain iki3, hits give low values 0.997 | S. cerevisiae deletion strains, locus YLR418C, strain cdc73, hits give low values 0.934 | S. cerevisiae deletion strains, locus YML016C, strain PPZ1, hits give low values 1.01 | S. cerevisiae deletion strains, locus YML032C, strain rad52, hits give low values 0.967 | S. cerevisiae deletion strains, locus YML120C, strain ndi1, hits give low values 1.02 | S. cerevisiae deletion strains, locus YML124C, strain tub3, hits give low values 1.03 | S. cerevisiae deletion strains, locus YMR058W, strain fet3, hits give low values 0.979 | S. cerevisiae deletion strains, locus YMR078C, strain ctf18, hits give low values 1.03 | S. cerevisiae deletion strains, locus YMR125W, strain sto1, hits give low values 0.977 | S. cerevisiae deletion strains, locus YMR129W, hits give low values 0.99 | S. cerevisiae deletion strains, locus YMR205C, strain PFK2, hits give low values 1 | S. cerevisiae deletion strains, locus YMR223W, strain ubp8, hits give low values 1 | S. cerevisiae deletion strains, locus YMR231W, strain pep5, hits give low values 0.962 | S. cerevisiae deletion strains, locus YMR263W, strain SAP30, hits give low values 0.991 | S. cerevisiae deletion strains, locus YMR307W, strain GAS1, hits give low values 0.791 | S. cerevisiae deletion strains, locus YNL067W, strain RPL9B, hits give low values 0.966 | S. cerevisiae deletion strains, locus YNL071W, strain lat1, hits give low values 0.961 | S. cerevisiae deletion strains, locus YNL128W, strain TEP1, hits give low values 1.01 | S. cerevisiae deletion strains, locus YNL153C, strain GIM3, hits give low values 0.956 | S. cerevisiae deletion strains, locus YNL209W, strain ssb2, hits give low values 0.988 | S. cerevisiae deletion strains, locus YNL233W, strain BNI4, hits give low values 0.94 | S. cerevisiae deletion strains, locus YNL248C, strain rpa49, hits give low values 0.956 | S. cerevisiae deletion strains, locus YNL250W, strain rad50, hits give low values 1.04 | S. cerevisiae deletion strains, locus YNL271C, strain bni1, hits give low values 1.04 | S. cerevisiae deletion strains, locus YNL298W, strain CLA4, hits give low values 1.03 | S. cerevisiae deletion strains, locus YNL307C, strain MCK1, hits give low values 0.96 | S. cerevisiae deletion strains, locus YNL322C, strain KRE1 (second series), hits give low values 0.993 | S. cerevisiae deletion strains, locus YNL322C, strain KRE1, hits give low values 0.996 | S. cerevisiae deletion strains, locus YNR049C, strain mso1, hits give low values 0.989 | S. cerevisiae deletion strains, locus YNR052C, strain pop2, hits give low values 1.02 | S. cerevisiae deletion strains, locus YOL012C, strain htz1 0.741 | S. cerevisiae deletion strains, locus YOL147C, strain pex11, hits give low values 1.03 | S. cerevisiae deletion strains, locus YOR001W, strain rrp6, hits give low values 0.992 | S. cerevisiae deletion strains, locus YOR061W, strain CKA2, hits give low values 1.01 | S. cerevisiae deletion strains, locus YOR069W, strain VPS5, hits give low values 1.01 | S. cerevisiae deletion strains, locus YOR070C, strain gyp1, hits give low values 0.975 | S. cerevisiae deletion strains, locus YOR080W, strain dia2, hits give low values 0.998 | S. cerevisiae deletion strains, locus YOR083W, strain WHI5, hits give low values 0.974 | S. cerevisiae deletion strains, locus YOR106W, strain vam3, hits give low values 0.995 | S. cerevisiae deletion strains, locus YOR136W, strain idh2, hits give low values 1.01 | S. cerevisiae deletion strains, locus YOR144C, strain elg1, hits give low values 1.03 | S. cerevisiae deletion strains, locus YOR184W, strain ser1, hits give low values 0.984 | S. cerevisiae deletion strains, locus YOR265W, strain rbl2, hits give low values 1.01 | S. cerevisiae deletion strains, locus YOR270C, strain vph1, hits give low values 0.986 | S. cerevisiae deletion strains, locus YOR290C, strain snf2, hits give low values 0.995 | S. cerevisiae deletion strains, locus YOR316C, strain cot1, hits give low values 1.04 | S. cerevisiae deletion strains, locus YPL051W, strain arl3, hits give low values 0.962 | S. cerevisiae deletion strains, locus YPL078C, strain atp4, hits give low values 1.02 | S. cerevisiae deletion strains, locus YPL106C, strain sse1, hits give low values 0.991 | S. cerevisiae deletion strains, locus YPL240C, strain hsp82, hits give low values 0.999 | S. cerevisiae deletion strains, locus YPL241C, strain CIN2, hits give low values 1.02 | S. cerevisiae deletion strains, locus YPR119W, strain clb2, hits give low values 1.01 | S. cerevisiae deletion strains, locus YPR141C, strain kar3, hits give low values 1.03 | S. cerevisiae deletion strains, locus YPR163C, strain tif3, hits give low values 0.974 | S. cerevisiae deletion strains, locus YPR167C, strain met16, hits give low values 1.03 | S. cerevisiae deletion strains, strain wtn01, hits give low values 0.995 | S. cerevisiae strains, strain wild type, hits give low values 0.925
